Experimental findings from PubChem BioAssay (EPA / NIEHS) are described below.

SMILES strings stand for the structures. Calls of active or inactive are those of the source. How the source made its calls: active means hit-call score of the fitted dose curve at least 0.9, where 1 is the maximum; inactive means score below 0.9.

Assay [1] in a line: APR_HepG2_NuclearSize_72hr: Apredica 72-hour HepG2 Assay for Nuclear Size (AID 2282925). Particulars: high-content imaging, actives raise or lower the signal. The method, boiled down: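 Read-out: nuclear diameter from Hoechst 33342 images (ArrayScan, 20x, six fields/well), via cell-cycle image analysis. HepG2 were dosed 0.39–200 uM for 72 hr in 0.5% DMSO. Bidirectional fit relative to DMSO.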

Assay [2] is described as follows: ATG_CRE_CIS: Attagene CIS-FACTORIAL HepG2 Assay for human cAMP Responsive Element (CRE) binding protein 3 (AID 2282926). Particulars: HepG2 CRE cis-reporter, Attagene multiplexed mRNA; actives raise or lower the signal. An outline of the steps: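 Readout: fluorescently labelled reporter transcripts resolved by capillary electrophoresis after RT-PCR, taken 24 h post-dosing in transfected HepG2. Endogenous transcription factor activity drives each cis-element reporter; gain or loss of signal fitted relative to DMSO control.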

In assay [3] the target is CCAAT/enhancer-binding protein beta (Homo sapiens) (UniProt P17676). The assay can be described thus: ATG_C_EBP_CIS: Attagene CIS-FACTORIAL HepG2 Assay for human CCAAT/Enhancer Binding Protein (C/EBP) beta (AID 2282927). To be noted: HepG2 Attagene cis-factorial transcription factor reporter; actives raise or lower the signal. The method, boiled down: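 HepG2, transient MRTU transfection, 24 h treatment. RT-PCR plus CE fluorescence; DMSO negative control, bidirectional fit.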

A short description of assay [4]: ATG_CMV_CIS: Attagene CIS-FACTORIAL HepG2 Assay for human CMV (Internal Marker) (AID 2282928).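 Further: endpoint acts as a background internal control marker rather than a target.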 Particulars: HepG2 CMV promoter reporter, transcription factor profiling; actives raise or lower the signal. An outline of the steps:
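Readout: fluorescent reporter cDNA fragments separated by capillary electrophoresis after RT-PCR and HpaI cut. Cells: HepG2 carrying transfected cis-promoter reporter constructs, dosed 24 h. Endpoint serves as background internal-marker control, fit bidirectionally versus DMSO.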

A short description of assay [5]: ATG_DR4_LXR_CIS: Attagene CIS-FACTORIAL HepG2 Assay for human Liver X Receptor (LXR), DR4 submotif (AID 2282929). To be noted: HepG2 Attagene DR4 cis-reporter, mRNA transcription; actives raise or lower the signal. An outline of the steps:
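HepG2 cells transiently transfected with cis-promoter-driven multiplexed reporter units (DR4 element) were dosed for 24 h. Reporter mRNA was quantified by RT-PCR, fluorescent primer extension, HpaI digestion and capillary electrophoresis; bidirectional fitting versus DMSO baseline.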

The target in assay [6] is Aryl hydrocarbon receptor (Homo sapiens) (UniProt P35869). Kind of assay: ATG_Ahr_CIS: Attagene CIS-FACTORIAL HepG2 Assay for human Aryl Hydrocarbon Receptor (Ahr) (AID 2282930). Particulars: HepG2 AhR cis-factorial reporter transcription; actives raise or lower the signal. The method, boiled down: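 Endogenous factor activity is tracked through cis-promoter reporter units transfected into HepG2 cells. Transcript levels at 24 h are read by fluorescent RT-PCR and capillary electrophoresis, with activity in either direction scored relative to DMSO.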

Assay [7] can be described thus: ATG_AP_1_CIS: Attagene CIS-FACTORIAL HepG2 Assay for human Activator Protein 1 (AP-1) (AID 2282931). Particulars: HepG2 Attagene cis-factorial AP-1 reporter mRNA; actives raise or lower the signal. The method, boiled down: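 HepG2 cells transiently transfected with cis-element-driven multiplex reporter units; 24 h compound exposure. Reporter mRNA quantified by RT-PCR, FAM-labelled fragments resolved by capillary electrophoresis; bidirectional fit versus DMSO baseline.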

The nature of assay [8]: ATG_AP_2_CIS: Attagene CIS-FACTORIAL HepG2 Assay for human Activator Protein 2 (AP-2) (AID 2282932). To be noted: HepG2 AP-2 cis-reporter, Attagene transcription factor profiling; actives raise or lower the signal. An outline of the steps: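 Liver-derived HepG2 line, cis-reporter system measuring endogenous factors; 24 h dosing; reporter mRNA detected by fluorescent RT-PCR and capillary electrophoresis.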

The nature of assay [9]: ATG_BRE_CIS: Attagene CIS-FACTORIAL HepG2 Assay for human Bone Morphogenetic Protein (BMP) Response Element (BRE) (AID 2282933). Particulars: HepG2 BMP response element reporter, Attagene transcription factor profiling; actives raise or lower the signal. An outline of the steps: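 Transient MRTU transfection of human HepG2 liver cells; 24 h compound treatment; total RNA isolated, reverse-transcribed, PCR-amplified, 6-FAM labelled, HpaI-cut, capillary electrophoresis. DMSO = negative control/baseline, bidirectional fit.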

Assay [10] addresses Retinoic acid receptor alpha (Homo sapiens) (UniProt P10276). The assay can be described thus: ATG_DR5_RAR_CIS: Attagene CIS-FACTORIAL HepG2 Assay for human Retinoic Acid Receptor Alpha (RARE), DR5 submotif (AID 2282934).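 On AC50: reporter responds to endogenous RAR alpha beta and gamma in HepG2 not RARA alone.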 To be noted: HepG2 Attagene cis-factorial RARE DR5 reporter, mRNA; actives raise or lower the signal. An outline of the steps: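 After 24 h of chemical exposure, transiently transfected HepG2 cells were lysed for total RNA; the DR5-regulated reporter transcript was quantified via RT-PCR and capillary electrophoresis, with activity fitted bidirectionally against DMSO.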

Sequence of CCAAT/enhancer-binding protein beta (Homo sapiens) (P17676 whole entry, looked up): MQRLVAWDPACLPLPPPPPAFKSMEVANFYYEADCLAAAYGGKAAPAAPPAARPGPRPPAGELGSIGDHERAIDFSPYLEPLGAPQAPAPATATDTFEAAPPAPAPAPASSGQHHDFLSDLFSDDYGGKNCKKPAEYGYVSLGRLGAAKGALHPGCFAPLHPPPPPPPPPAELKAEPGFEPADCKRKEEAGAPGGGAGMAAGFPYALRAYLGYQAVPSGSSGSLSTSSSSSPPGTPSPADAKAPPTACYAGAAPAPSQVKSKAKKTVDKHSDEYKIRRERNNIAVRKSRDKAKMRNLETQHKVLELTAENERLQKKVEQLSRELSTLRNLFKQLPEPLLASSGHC
Sequence of Retinoic acid receptor alpha (Homo sapiens) (P10276 whole entry, looked up): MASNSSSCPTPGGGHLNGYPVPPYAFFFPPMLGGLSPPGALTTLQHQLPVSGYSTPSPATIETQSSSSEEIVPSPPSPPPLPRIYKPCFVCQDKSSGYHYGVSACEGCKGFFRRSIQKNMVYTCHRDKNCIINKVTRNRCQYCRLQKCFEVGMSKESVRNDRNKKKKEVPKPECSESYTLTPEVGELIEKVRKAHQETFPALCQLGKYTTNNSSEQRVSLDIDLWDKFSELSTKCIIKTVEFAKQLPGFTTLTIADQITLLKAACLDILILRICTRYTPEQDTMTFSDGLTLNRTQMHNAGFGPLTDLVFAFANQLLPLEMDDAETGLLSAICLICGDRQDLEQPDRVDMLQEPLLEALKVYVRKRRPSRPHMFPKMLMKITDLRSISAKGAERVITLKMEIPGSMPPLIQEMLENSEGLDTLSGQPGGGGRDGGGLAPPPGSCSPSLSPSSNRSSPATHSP
Sequence of Aryl hydrocarbon receptor (Homo sapiens) (P35869 whole entry, looked up): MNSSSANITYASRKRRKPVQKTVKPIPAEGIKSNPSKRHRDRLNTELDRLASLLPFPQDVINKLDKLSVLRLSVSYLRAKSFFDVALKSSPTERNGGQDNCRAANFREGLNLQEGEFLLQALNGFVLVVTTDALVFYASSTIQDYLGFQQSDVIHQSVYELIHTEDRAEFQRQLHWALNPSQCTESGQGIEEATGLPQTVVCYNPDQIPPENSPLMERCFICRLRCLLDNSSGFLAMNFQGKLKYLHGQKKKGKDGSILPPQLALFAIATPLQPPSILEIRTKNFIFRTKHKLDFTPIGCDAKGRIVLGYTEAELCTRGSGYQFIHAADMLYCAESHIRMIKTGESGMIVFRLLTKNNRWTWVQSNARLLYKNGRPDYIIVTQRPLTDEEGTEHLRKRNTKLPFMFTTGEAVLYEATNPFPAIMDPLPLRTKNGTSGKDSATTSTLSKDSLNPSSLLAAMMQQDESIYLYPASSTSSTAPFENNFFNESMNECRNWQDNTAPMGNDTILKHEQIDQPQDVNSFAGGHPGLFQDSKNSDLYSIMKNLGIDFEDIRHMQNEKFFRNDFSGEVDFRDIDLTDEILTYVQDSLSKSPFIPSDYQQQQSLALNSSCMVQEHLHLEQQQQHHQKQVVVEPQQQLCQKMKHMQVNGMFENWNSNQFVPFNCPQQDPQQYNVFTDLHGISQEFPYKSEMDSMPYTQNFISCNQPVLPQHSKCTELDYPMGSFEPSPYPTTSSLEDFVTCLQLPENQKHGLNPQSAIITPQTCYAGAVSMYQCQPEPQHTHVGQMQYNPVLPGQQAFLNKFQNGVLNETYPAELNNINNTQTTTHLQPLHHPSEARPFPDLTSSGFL

With `CCOC(=O)C(C)(C)Oc1ccc(Cl)cc1`, the compound was classed as inactive in [1], in assay [2], in assay [3], in assay [4], in assay [5] and in assay [6]. In addition, the call in assay [7] and in assay [8] was inactive.
In the case of `Cc1ccc(N(C)C)cc1`, the outcome in assay [1], in assay [2], in assay [3], in assay [4], in assay [5] and in assay [6] was inactive. In addition, the compound was classed as inactive in [7] and in assay [8].
With `COCCOCCOC`, the compound was called inactive in [1], in assay [2], in [3], in assay [4], in assay [5] and in assay [6]. The compound was called inactive in [7] and in assay [8].
In the case of `Clc1cc(Cl)c(Cl)cc1Cl`, the outcome in assay [1], in assay [2], in assay [3], in [4], in assay [5] and in assay [6] was inactive. The result in assay [7] and in [8] was inactive.
Usually AC50 stands for the midpoint of the concentration-response curve, whichever way the signal moves. Consider `C[Si]1(C)O[Si](C)(C)O[Si](C)(C)O[Si](C)(C)O1`, for which the call in assay [1], in [2], in assay [3], in assay [4], in [6] and in [7] was inactive. Also, the compound was classed as inactive in [8] and in assay [9]. The AC50 in assay [5] is 49.6 µM (active).
Turning to `COc1cc(S(=O)(=O)O)c(C)cc1N=Nc1c(O)ccc2cc(S(=O)(=O)O)ccc12`, the call in [1], in assay [2], in [3], in assay [4], in [5] and in [6] was inactive. For the same compound, the call in assay [7], in assay [8] and in assay [9] was inactive.
On to `Cc1ccc(C(C)C)c(O)c1`, for which the compound was classed as inactive in [1], in assay [2], in [3], in assay [4], in [5] and in assay [6]. The outcome in [7] and in assay [8] was inactive.
For `CC(=O)C(C)=CC1C(C)=CCCC1(C)C` (stereo not given), the outcome in [1], in [2], in assay [3], in assay [4], in assay [5] and in [6] was inactive. In addition, the compound was called inactive in [7], in assay [8] and in [9].
As to `Cc1oc(-c2ccccc2)nc1CCOc1cccc2c1ccn2CCC(=O)O`, the compound was called inactive in assay [1], in [2], in assay [3], in [6] and in assay [8]. Also, the AC50 in assay [4] and in [5] was 19.8 µM (active) in each case.
In the case of `Oc1ccc2c(c1)OC[C@@H](N1CCC(O)(c3ccc(F)cc3)CC1)[C@H]2O`, the compound was called inactive in assay [1], in assay [2], in [3], in assay [4], in assay [5] and in assay [7]. Further, the outcome in [8] and in assay [10] was inactive. Besides, the AC50 in assay [6] is 50 µM (active).
On to `c1cc(-c2ccncc2)ccn1`, for which the outcome in [1], in assay [2], in assay [3], in assay [4], in assay [5] and in [6] was inactive. For the same compound, the compound was called inactive in [7], in assay [8] and in [10].
On to `OC[C@@H](O)[C@@H](O)[C@H](O)[C@H](O)CO`, for which the call in assay [1], in assay [2], in [3], in [4], in assay [5] and in assay [6] was inactive. Also, in assay [8], the call was inactive.
Consider `CCCCCCOCCO`, for which the compound was called inactive in assay [1], in assay [2], in [3], in assay [4], in assay [5] and in assay [6]. For the same compound, the call in [7], in assay [8] and in assay [10] was inactive.
As to `NCCO`, the call in assay [1], in assay [2], in [3], in [4], in assay [5] and in [6] was inactive. Also, in assay [8], the result was inactive.
With `CCCCc1ccc2c(n1)[C@@H](c1ccc(OC)cc1C[C@H](C)C(=O)O)[C@H](C(=O)O)[C@H]2c1ccc2c(c1)OCO2`, the outcome in assay [1], in assay [2], in assay [3], in [4], in [5] and in assay [6] was inactive. In addition, the outcome in [8] was inactive.
As to `COc1cc(C=O)ccc1O`, the result in [1], in assay [2], in [3], in [4], in [5] and in assay [7] was inactive. The compound was classed as inactive in assay [8] and in [9]. The AC50 in [6] was 80.8 µM (active); in [10], 31.1 µM (active).
As to `O=C(O)CCCCC(=O)O`, the result in assay [1], in [2], in assay [3], in [4], in assay [5] and in assay [8] was inactive. Further, the half-maximal activity concentration (AC50) in assay [6] is 72.5 µM (active).
Consider `O=[N+]([O-])C(CO)(CO)CO`, for which the compound was called inactive in assay [1], in [2], in [3], in [4], in assay [5] and in assay [7]. In addition, the result in assay [8] and in assay [10] was inactive. Further, in assay [6], the concentration at half-maximal activity (AC50) is 68.9 µM (active).
For the compound `Cc1cccc([N+](=O)[O-])c1C`, the compound was classed as inactive in assay [1], in assay [2], in assay [3], in assay [4], in assay [5] and in [6]. For the same compound, the result in assay [7], in [8], in [9] and in assay [10] was inactive.
For the compound `CC(=O)OC/C=C(\C)CCC=C(C)C`, the outcome in assay [1], in assay [2], in [3], in assay [4], in assay [5] and in assay [6] was inactive. Moreover, the compound was classed as inactive in assay [7], in assay [8] and in assay [10].
Regarding `O=c1c(O)c(-c2ccc(O)c(O)c2)oc2cc(O)cc(O)c12`, the compound was called inactive in assay [1], in [2], in assay [3], in assay [5], in assay [8] and in [9]. Further, the figures for the AC50 in assay [4], in assay [6] and in [7] were 26.5 µM (active), 5.8 µM (active) and 100 µM (active), respectively.
Take `CCOc1ccc2c(c1)C(C)=CC(C)(C)N2`: the result in [1], in assay [2], in assay [3], in assay [6], in assay [8] and in [9] was inactive. Also, the AC50 in [4] was 69.4 µM (active); in assay [5] it was 175 µM (active); in [7], 100 µM (active).
